Drawing on ChEMBL document CHEMBL4513216, “Probing the Open Global Health Chemical Diversity Library for Multistage-Active Starting Points for Next-Generation Antimalarials” (ACS Infect Dis, 2020), this text covers INHIBITION for 53 compounds.

About 8,600 (12%) of roughly 69,000 compounds showed an effect of 50% or more. The list comes from a sample in which strong results are over-represented; it also holds similar structures and randomly drawn compounds.

For this assay, the system named is Plasmodium berghei. The assay is described as follows: Screen against P. berghei liver stage (PbLuc), transformed with Luciferase, at 10uM. Type of assay: functional, HepG2. Particulars: tested at 10 uM.
For `CC(C)Oc1cccc(F)c1C(C(=O)O)N1CCCN(C)CC1` (stereo not drawn), the INHIBITION is listed as 28.2%.

On to `CCn1ncc2c1C(COC)N(C(=O)c1cscn1)CC2` (stereo not drawn), for which the INHIBITION amounted to 38.5%.

For `CC(C)N1CCN(C(=O)C(C)n2cncn2)CC1` (stereo not drawn), the INHIBITION stood at 19.6%.

As to `Cc1cnn(C2CN(c3ccccc3S(=O)(=O)C(F)(F)F)C2)c1`, the INHIBITION came to 89.4%.

Regarding `Cc1nn(C)c2ncc(CNCCc3ccccn3)cc12`, the INHIBITION worked out at 39.7%.

Consider `CN(C)Cc1ccnc(C2CCCN2Cc2cc3ccccc3s2)n1` (stereo not drawn), for which the INHIBITION was 19.6%.

Turning to `Fc1ccc(N2CCCN(Cc3ccc(-c4cc[nH]n4)o3)CC2)cc1`, the INHIBITION is 23.7%.

Consider `NC1CCC(n2cc(C(=O)N[C@H]3CCCc4ccccc43)nn2)CC1` (stereo partly drawn), for which the INHIBITION was 16.6%.

For `N#CC1(C(=O)N2C[C@@H]3CC[C@H]2CN(Cc2ccncc2)C3)CCOCC1`, the INHIBITION is 26.5%.

`Cc1cccc(C(=O)NCCCN2CCc3ccccc3C2)c1C`: the INHIBITION is recorded as 21.5%.

On to `CCC[C@@H]1CN(C(=O)c2cc(-c3cccs3)n(C)n2)C[C@H]1NS(C)(=O)=O`, for which the INHIBITION was 18.8%.

As to `CCc1nc(C2CCCN2Cc2nccn2CC(F)(F)F)no1` (stereo not drawn), the INHIBITION was 28.8%.

On to `Cc1ccc(-c2nc(C(=O)N(C)C3CCN(C)CC3)cs2)c(C)c1`, for which the INHIBITION is 27.7%.

As for `Clc1ccc(OCCCN2CCN(c3cnccn3)CC2)cc1`, the INHIBITION is listed as 54.4%.

Consider `CCN(Cc1ccoc1)C(=O)c1cc(C)c(C)c(S(N)(=O)=O)c1`, for which the INHIBITION stood at -5.94%.

With `Cc1cc(C)n(CC2CCCN2C(=O)c2nccc3ccccc23)n1` (stereo not drawn), the INHIBITION is listed as -144%.

As to `Cn1cc(CNC2CCC(O)CC2)c(-c2cc3ccccc3o2)n1` (stereo not drawn), the INHIBITION is given as 72.1%.

Consider `CCc1c(O)n(C(C)CC)c(SCC(=O)c2ccccc2)nc1=O` (stereo not drawn), for which the INHIBITION worked out at 36.7%.

Regarding `COc1ccc(CCNC(=O)Cn2ncc3c2c(C)nn3C)cc1`, the INHIBITION came to 28.4%.

With `CN(Cc1ccsc1)C(=O)CN1CCCC(Cn2cncn2)C1` (stereo not drawn), the INHIBITION is 17.5%.

As for `COCCn1c(=O)n(C)c(=O)c2ccc(C3CCC(CN)CC3)nc21` (stereo not drawn), the INHIBITION was 36.1%.

On to `COc1cc(C(=O)N2CCCS2(=O)=O)cc(Cl)c1OC`, for which the INHIBITION stood at 21.1%.

Take `Cc1ccc(CN2CCN(Cc3ccc(N(C)C)nc3)CC2=O)cc1C`: the INHIBITION is recorded as 44%.

Regarding `Cc1cnc(C)c(N2C[C@H]3OC(=O)N(C4CCCC4)[C@H]3C2)n1`, the INHIBITION came out at 68.1%.

For the compound `COc1c(CNCc2ccc(C(=O)N(C)C(C)C)cc2)c(C)nn1C`, the INHIBITION amounted to 88.5%.

Regarding `COCCOCCC(=O)N1CCC(c2ccccc2C)C1` (stereo not drawn), the INHIBITION was 55.2%.

In the case of `COc1ccc(-c2cc(N)ccn2)c(OC)c1OC`, the INHIBITION came to 61.5%.

In the case of `Cc1cc(CNC(=O)N2CCN(c3ccc(Cl)cn3)CC2)c(C)o1`, the INHIBITION came out at 54.3%.

For the compound `COc1ccc(-c2cc(C3CCNCC3)nc(C)n2)cc1`, the INHIBITION turned out to be -29.9%.

`c1csc(C(CNCc2cccc3c2OCO3)N2CCOCC2)c1` (stereo not drawn): the INHIBITION is given as 61.9%.

As for `O=C(c1cnccn1)N1CCOC2(CCN(Cc3ccsc3)CC2)C1`, the INHIBITION is recorded as 13.7%.

Consider `O=C(c1cccn1Cc1cccs1)N1CCN2CCCCC2C1` (stereo not drawn), for which the INHIBITION was 33.3%.

`COc1cc(-c2n[nH]c(CC#N)n2)cc(OC)c1OC`: the INHIBITION is 12.7%.

Consider `c1ccc(C[C@H]2CN(C3CCOCC3)CC[C@H]2OCC2CC2)cc1`, for which the INHIBITION came out at -54.1%.

Regarding `COc1cc(C(=O)O)ccc1OCC(=O)NCCc1ccccc1`, the INHIBITION is recorded as 37.4%.

As for `CC(C)OCCCN(CC(=O)N1CCNCC1)C(=O)c1ccc(F)cc1`, the INHIBITION is on record as 55.7%.

For the compound `CCN(CC1CCOC1)C(=O)NCc1nnc2n1CCC2` (stereo not drawn), the INHIBITION came out at 42%.

With `COc1cccc(CCC2CCCN(C(=O)c3cnccn3)C2)c1` (stereo not drawn), the INHIBITION is 81.1%.

For the compound `COc1ccnc(CN2CCCC(CCc3ccccc3)C2)c1OC` (stereo not drawn), the INHIBITION was 75.7%.

Turning to `O=C(NCC1CCC1)c1ccnc(-n2ccnc2)c1`, the INHIBITION was found to be -13.6%.

For `CN(C)C(=O)c1c[nH]nc1C1CCN(S(=O)(=O)c2ccccc2)CC1`, the INHIBITION came out at -36.4%.

As to `CC(NC(=O)NCCCn1cncn1)c1ccc(C(F)(F)F)cc1` (stereo not drawn), the INHIBITION stood at -16.88%.

Consider `COCCC1COC2(CCN(C(=O)c3ccco3)CC2)C1` (stereo not drawn), for which the INHIBITION worked out at 29.6%.

`CCCC(=O)N(C)CC(=O)Nc1ccc(Br)cn1`: the INHIBITION was -9.37%.

Turning to `Cc1cnn(C2CCCN(C(=O)c3cc(Cl)c4c(c3)OCO4)C2)c1` (stereo not drawn), the INHIBITION was found to be 37.9%.

With `c1ccc(Cc2nnc(CN3CCOC(Cn4cccn4)C3)o2)cc1` (stereo not drawn), the INHIBITION was 19.4%.

In the case of `COCc1nc(C(=O)OCC2CCN(c3ccccc3)C2)cs1` (stereo not drawn), the INHIBITION was 18.3%.

With `O=C1O[C@@H]2CN(Cc3cc4ccccc4o3)C[C@@H]2N1Cc1ccccn1`, the INHIBITION is 55%.

In the case of `Cc1ccsc1C(=O)Nc1cnn(CC(=O)NC2CCCC2)c1`, the INHIBITION amounted to -4.63%.

Regarding `CN(Cc1ccco1)C[C@H]1OC[C@@H]2CCN(Cc3cccs3)C[C@@H]21`, the INHIBITION is recorded as 25.4%.

Take `Cc1cc(NC(=O)CNC2CCc3nc(C(C)C)nn3C2)no1` (stereo not drawn): the INHIBITION amounted to -7.31%.

On to `CNC(=O)C1CN(C(=O)c2cccnc2)CCN(S(C)(=O)=O)C1` (stereo not drawn), for which the INHIBITION stood at 9.25%.

For the compound `CSCC[C@H]1CN2CCC[C@H]2CN1Cc1coc2ccc(C)cc2c1=O`, the INHIBITION is 43.6%.
